In the supplement of paper PMC10849652 one finds log2 fold change data, which are given here for 27 targets.

About 8,800 targets were measured; listed, in parts, are those with a hit and a random draw of the rest. About 0.5% of all pairs of compound and target were hits. A number with no mark means an inactive call.

Holding throughout (assay): log2 fold change, soluble protein after heating vs DMSO (PISA); higher = thermal stabilisation; K562 lysate, 10 uM; active = over 0.2 and 3.5 SD of the protein, either way, in both replicates (recomputed)
Compound in test [1]: NCC(=O)Nc1ccc(-n2nc(C(F)(F)F)cc2-c2ccc3c(ccc4ccccc43)c2)cc1
The procedure, abridged: (§1)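 Values give the log-two fold change in thermal stability against solvent controls, from duplicates. Crude K562 extract at 1 mg/mL protein, made by dounce homogenisation in PBS pH 7.4 with 1 mM MgCl2, was treated with 10 μM compound for 30 min. After 3 min heating across 48°C-58°C, aliquots were pooled, adjusted to 0.5% NP-40 at 4°C and centrifuged at 21,000xg for 90 min. The supernatant was measured by TMTpro 16plex LC-MS/MS with channel sums equalised.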

Compound in the next test: O=C(CCCCCCC(=O)Nc1ccccc1)NO [vorinostat]
The method, boiled down: as §1

Compound in another test: O=C(O)c1ccc2c(c1)nc(Nc1cccc(Cl)c1)c1ccncc12 [silmitasertib]
The method, boiled down: as §1

Compound in test [2]: O=C1NC(=O)C(c2cnc3ccccn23)=C1c1cn2c3c(cc(F)cc13)CN(C(=O)N1CCCCC1)CC2
The procedure, abridged: as §1

Compound in another test: c1cn2cc(-c3ccc4cn[nH]c4c3)nc(Nc3ccc(N4CCOCC4)cc3)c2n1 [entospletinib]
The procedure, abridged: as §1

UniProt Q9P0K7, sequence (Q9P0K7 whole entry, looked up): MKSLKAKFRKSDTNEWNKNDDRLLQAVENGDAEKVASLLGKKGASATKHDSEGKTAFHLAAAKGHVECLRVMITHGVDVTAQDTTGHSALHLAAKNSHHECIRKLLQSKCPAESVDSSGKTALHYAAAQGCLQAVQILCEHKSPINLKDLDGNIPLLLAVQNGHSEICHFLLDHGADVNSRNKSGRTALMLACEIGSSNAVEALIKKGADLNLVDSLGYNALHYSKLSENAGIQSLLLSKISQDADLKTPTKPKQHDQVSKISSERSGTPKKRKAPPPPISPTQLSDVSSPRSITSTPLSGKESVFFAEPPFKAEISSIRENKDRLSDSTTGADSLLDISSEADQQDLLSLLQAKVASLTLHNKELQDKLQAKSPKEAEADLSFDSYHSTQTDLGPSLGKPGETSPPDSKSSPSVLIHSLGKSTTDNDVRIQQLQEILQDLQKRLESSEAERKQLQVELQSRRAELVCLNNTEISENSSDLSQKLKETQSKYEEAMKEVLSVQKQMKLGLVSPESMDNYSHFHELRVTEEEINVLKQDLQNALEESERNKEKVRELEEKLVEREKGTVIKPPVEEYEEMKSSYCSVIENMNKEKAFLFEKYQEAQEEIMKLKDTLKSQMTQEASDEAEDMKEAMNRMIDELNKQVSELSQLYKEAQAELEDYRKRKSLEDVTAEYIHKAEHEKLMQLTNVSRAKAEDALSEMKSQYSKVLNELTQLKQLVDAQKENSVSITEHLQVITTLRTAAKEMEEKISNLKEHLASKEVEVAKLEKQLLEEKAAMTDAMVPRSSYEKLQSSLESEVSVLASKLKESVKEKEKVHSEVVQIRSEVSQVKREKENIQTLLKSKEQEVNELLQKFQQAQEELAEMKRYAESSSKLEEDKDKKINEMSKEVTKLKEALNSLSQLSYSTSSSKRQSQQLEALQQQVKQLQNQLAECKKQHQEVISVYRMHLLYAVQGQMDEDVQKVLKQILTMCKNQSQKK
UniProt Q99496, sequence (Q99496 whole entry, looked up): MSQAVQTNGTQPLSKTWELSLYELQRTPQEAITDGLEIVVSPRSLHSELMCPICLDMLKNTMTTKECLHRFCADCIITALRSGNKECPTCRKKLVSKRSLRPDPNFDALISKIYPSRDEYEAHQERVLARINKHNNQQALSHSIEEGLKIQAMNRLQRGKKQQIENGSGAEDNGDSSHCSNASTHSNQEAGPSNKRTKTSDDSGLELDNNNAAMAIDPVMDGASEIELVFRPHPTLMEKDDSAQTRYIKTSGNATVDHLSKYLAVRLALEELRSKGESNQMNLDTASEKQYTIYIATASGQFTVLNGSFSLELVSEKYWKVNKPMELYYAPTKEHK
UniProt Q9BWH6, sequence (Q9BWH6 whole entry, looked up): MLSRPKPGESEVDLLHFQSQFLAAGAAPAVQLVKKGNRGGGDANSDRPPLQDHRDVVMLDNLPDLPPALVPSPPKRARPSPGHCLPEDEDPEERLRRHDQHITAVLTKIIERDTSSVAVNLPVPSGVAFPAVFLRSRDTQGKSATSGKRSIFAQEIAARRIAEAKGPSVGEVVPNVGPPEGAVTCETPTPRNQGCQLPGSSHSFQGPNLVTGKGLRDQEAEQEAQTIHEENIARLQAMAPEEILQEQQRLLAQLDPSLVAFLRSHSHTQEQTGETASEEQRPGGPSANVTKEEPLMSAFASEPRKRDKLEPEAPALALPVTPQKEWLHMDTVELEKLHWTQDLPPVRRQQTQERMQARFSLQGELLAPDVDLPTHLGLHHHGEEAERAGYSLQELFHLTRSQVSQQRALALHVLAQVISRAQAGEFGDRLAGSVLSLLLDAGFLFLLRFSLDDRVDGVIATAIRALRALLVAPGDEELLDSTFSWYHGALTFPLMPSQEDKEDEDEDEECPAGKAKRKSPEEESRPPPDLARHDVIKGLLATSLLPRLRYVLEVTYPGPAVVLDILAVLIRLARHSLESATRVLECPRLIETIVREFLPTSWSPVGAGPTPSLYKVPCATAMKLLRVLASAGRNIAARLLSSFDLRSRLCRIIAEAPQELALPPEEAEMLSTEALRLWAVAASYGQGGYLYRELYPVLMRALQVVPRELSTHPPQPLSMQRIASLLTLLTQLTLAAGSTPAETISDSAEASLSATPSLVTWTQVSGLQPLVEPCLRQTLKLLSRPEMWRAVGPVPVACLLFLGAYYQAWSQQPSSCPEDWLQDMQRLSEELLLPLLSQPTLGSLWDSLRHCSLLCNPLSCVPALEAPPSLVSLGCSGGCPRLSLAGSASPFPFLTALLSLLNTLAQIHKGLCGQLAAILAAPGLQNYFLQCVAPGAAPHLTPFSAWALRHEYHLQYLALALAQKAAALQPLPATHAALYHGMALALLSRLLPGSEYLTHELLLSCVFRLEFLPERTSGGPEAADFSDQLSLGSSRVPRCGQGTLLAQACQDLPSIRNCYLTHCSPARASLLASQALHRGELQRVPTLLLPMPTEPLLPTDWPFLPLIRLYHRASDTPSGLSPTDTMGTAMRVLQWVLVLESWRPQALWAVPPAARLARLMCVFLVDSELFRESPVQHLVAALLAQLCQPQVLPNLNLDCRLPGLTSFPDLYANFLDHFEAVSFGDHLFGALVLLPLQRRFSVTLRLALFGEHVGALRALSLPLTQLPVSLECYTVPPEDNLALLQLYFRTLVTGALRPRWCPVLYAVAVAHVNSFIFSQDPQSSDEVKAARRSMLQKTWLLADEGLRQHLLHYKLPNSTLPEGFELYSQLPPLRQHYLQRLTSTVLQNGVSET
UniProt Q96DM3, sequence (Q96DM3 whole entry, looked up): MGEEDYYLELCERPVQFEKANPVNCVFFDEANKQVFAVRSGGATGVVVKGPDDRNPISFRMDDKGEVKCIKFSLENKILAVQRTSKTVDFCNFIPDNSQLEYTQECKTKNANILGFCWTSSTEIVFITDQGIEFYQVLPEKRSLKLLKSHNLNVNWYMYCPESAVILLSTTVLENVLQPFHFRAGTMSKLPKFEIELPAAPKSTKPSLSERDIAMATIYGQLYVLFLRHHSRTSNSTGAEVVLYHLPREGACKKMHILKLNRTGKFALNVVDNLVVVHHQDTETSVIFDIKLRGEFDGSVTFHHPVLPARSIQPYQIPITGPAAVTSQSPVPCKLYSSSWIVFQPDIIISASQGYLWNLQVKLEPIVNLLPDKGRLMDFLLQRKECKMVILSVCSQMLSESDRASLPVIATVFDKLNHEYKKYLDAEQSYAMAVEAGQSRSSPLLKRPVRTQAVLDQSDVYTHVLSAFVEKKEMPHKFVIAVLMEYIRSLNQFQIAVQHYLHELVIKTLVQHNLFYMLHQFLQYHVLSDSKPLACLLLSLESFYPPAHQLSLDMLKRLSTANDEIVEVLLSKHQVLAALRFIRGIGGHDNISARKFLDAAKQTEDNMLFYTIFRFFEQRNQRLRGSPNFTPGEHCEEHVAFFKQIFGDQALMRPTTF
UniProt Q8WXA3, sequence (Q8WXA3 whole entry, looked up): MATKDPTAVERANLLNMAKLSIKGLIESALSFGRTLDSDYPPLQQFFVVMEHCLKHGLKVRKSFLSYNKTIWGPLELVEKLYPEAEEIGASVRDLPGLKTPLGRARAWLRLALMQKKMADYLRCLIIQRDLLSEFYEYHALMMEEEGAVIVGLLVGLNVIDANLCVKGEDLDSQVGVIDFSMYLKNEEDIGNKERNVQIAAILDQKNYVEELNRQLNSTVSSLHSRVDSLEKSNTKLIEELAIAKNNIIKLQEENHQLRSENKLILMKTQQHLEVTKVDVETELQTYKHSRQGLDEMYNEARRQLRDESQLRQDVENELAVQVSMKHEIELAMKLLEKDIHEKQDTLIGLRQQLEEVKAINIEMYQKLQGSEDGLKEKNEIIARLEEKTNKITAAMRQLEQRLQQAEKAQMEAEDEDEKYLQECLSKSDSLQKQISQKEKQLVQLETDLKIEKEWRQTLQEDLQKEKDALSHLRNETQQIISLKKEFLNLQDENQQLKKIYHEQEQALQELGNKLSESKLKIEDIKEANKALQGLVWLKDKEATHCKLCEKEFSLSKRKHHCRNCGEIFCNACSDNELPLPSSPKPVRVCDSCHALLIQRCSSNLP
UniProt Q9P0P0, sequence (Q9P0P0 whole entry, looked up): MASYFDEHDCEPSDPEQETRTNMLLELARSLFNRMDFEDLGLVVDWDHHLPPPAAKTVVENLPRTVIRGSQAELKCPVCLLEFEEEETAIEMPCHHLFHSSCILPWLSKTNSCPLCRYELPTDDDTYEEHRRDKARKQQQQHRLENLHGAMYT
UniProt Q15418, sequence (Q15418 whole entry, looked up): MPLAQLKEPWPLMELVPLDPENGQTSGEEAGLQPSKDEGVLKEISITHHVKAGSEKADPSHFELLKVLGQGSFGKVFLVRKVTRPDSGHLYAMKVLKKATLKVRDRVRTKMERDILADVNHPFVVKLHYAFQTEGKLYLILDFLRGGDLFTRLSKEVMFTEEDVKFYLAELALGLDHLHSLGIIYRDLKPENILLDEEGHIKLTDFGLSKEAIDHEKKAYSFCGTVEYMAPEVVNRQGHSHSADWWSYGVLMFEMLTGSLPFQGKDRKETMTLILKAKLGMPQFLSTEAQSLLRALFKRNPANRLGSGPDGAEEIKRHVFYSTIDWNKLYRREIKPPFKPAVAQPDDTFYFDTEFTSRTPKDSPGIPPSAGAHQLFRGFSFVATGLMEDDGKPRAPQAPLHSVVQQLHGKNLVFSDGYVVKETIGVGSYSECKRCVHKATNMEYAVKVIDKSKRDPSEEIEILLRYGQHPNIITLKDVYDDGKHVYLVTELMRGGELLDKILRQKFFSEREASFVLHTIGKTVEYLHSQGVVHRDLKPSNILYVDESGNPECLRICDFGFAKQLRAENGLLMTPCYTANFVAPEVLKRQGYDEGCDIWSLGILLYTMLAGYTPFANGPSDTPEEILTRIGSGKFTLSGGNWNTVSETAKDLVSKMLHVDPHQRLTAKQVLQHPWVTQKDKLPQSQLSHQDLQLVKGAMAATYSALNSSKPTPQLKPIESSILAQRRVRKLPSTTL
UniProt Q9BUV8, sequence (Q9BUV8 whole entry, looked up): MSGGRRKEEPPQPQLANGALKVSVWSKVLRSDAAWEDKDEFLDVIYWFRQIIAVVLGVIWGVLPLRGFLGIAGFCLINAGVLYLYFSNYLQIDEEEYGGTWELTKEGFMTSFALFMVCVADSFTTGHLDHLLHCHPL

With RAI14 isoform 2 (UniProt Q9P0K7), the log2 fold change in test [1] was 0.005; with vorinostat it was -0.254 (active); with silmitasertib, 0.022; in test [2] it was 0.015; in the test with entospletinib it was -0.003.
The matching figures for SERPINI1 (UniProt Q99574): -0.04, 0.124, -0.021, -0.003 and -0.016.
The matching figures for RPS26P11 (UniProt Q5JNZ5): -0.026, 0.114, 0.049, -0.113 and -0.035.
For RETREG2 (UniProt Q8NC44) the same measures were -0.058, 0.023, 0.015, -0.007 and -0.004.
Take RAB27A (UniProt P51159): the log2 fold change in test [1] was -0.033; in the test with vorinostat, -0.08; in the test with silmitasertib, 0.066; in test [2] it was -0.009; with entospletinib, 0.023.
The matching figures for RNASEL (UniProt Q05823): -0.005, -0.298 (active), 0.055, -0.021 and -0.023.
For RMC1 (UniProt Q96DM3) the same measures were 0.008, -0.391 (active), 0.017, -0.013 and 0.037.
For RRAGA (UniProt Q7L523) the same measures were -0.007, 0.099, 0.039, -0.015 and 0.05.
On to RIOK3 (UniProt O14730), for which the log2 fold change in test [1] is -0.024; with vorinostat it was -0.605 (active); with silmitasertib it was -0.017; in test [2], -0.024; in the test with entospletinib, -0.004.
In the case of RNF181 (UniProt Q9P0P0), the log2 fold change was -0.014 in test [1]; 0.101 with vorinostat; -0.019 in the test with silmitasertib; -0.023 in test [2]; -0.24 (active) in the test with entospletinib.
With RLIM (UniProt Q9NVW2), the log2 fold change in test [2] was 0.289.
As to RUFY2 isoform 1 (UniProt Q8WXA3), the log2 fold change in test [1] was -0.009; in test [2], -0.129; with entospletinib, -0.014.
For the target RPS6KA1 (UniProt Q15418), the log2 fold change in test [1] is 0.014; with vorinostat it was -0.157; with silmitasertib, 0.553 (active); in test [2] it was 0.123; in the test with entospletinib, -0.038.
For RIC1 (UniProt Q4ADV7) the same measures were -0.053, -0.193, 0.057, -0.06 and 0.045.
For RPLP0P6 (UniProt Q8NHW5) the same measures were 0.009, 0.123, 0.004, -0.003 and 0.017.
For the target RNF2 (UniProt Q99496), the log2 fold change in test [1] is -0.015; with vorinostat, -0.037; with silmitasertib it was 0.021; in test [2] it was 0.008; with entospletinib, -0.033.
For the target RBM45 (UniProt Q8IUH3), in test [2], the log2 fold change was 0.093.
As to RNPC3 (UniProt Q96LT9), the log2 fold change with vorinostat was -0.488 (active); with silmitasertib, 0.145; in test [2], 0.036.
For RBM4 (UniProt Q9BWF3), the log2 fold change in test [1] is -0.04; in the test with vorinostat it was -0.172; in the test with silmitasertib, 0.035; in test [2], -0.097; with entospletinib it was 0.001.
With RAB5IF isoform 5 (UniProt Q9BUV8), the log2 fold change in test [1] was -0.039; with vorinostat it was -0.039; with silmitasertib, -0.007; in the test with entospletinib it was -0.015.
RNF17 (UniProt Q9BXT8): the log2 fold change with vorinostat was -0.016; in the test with silmitasertib, -0.021; in test [2] it was -0.106; with entospletinib it was 0.107.
The matching figures for SCNM1 (UniProt Q9BWG6): -0.13, -0.102, -0.082 and 0.092.
Regarding RAD54L (UniProt Q92698), the log2 fold change is -1.06 (active) with vorinostat and 0.065 in the test with silmitasertib.
Turning to SCD (UniProt O00767), the log2 fold change is -0.045 in test [1]; 0.021 with vorinostat; -0.057 with silmitasertib; -0.028 in test [2]; 0.017 with entospletinib.
As for ROCK1 (UniProt Q13464), the log2 fold change in test [1] was 0; in the test with vorinostat it was -0.211 (active); in test [2] it was -0.017; in the test with entospletinib, -0.016.
Regarding RPAP1 (UniProt Q9BWH6), the log2 fold change is 0.006 in test [1]; -0.232 (active) with vorinostat; 0 with silmitasertib; 0.015 in test [2]; -0.025 with entospletinib.
RYR1 (UniProt P21817): the log2 fold change was 0.066 with vorinostat, -0.017 in the test with silmitasertib, -0.069 in test [2] and 0.101 with entospletinib.
